Experimental data: publication PMC12864922, “TDP-43 directly inhibits mRNA accumulation in neurites through modulation of mRNA stability”
Positions count from the first letter of the chain named. Over roughly 9,900 sequences, “r (bound/input frequency ratio)” has its median near 0.7; the highest 2% begin near 6.5. The sample holds the highest values, similar sequences and a random draw of the others, so the mix is not that of the screen.

B1: ENSMUSG00000004113.301|Cacna1b (ssRNA)
RNA: GGGAGUUCUACAGUCCGACGAUCGCUUCGAUAUCCGCAUGCUAAGGCACUCCUUGGUGUGGUCUCUCUGUUUUGAAACUUCUGAUGACUUCUUGGUGGCUUGUUGUCUUCUACCCCAUGUUUCUCACAGGAUCUGUGUGUGUGUGUGUGUGUGUGUGUGUGUGUGUGUGUGUGUGUGUUAGCAUGUGUGUAUUAGCGUGUGUGAGUGUGUGAGCAUGCACGAGUCAUAGGAGAUGCAGGUGUAUGUGUGUGGUGUGCAUAUGUGUAUGUGUGUGUGUGUGUGUGUGUGUGUAGGUGUGUUCAGCUCUUGCGGUCGCACUAGUGUGGAAUUCUCGGGUGUCAAGG
B2: ENSMUSG00000090935.77|Synj2bp|54:58 (ssRNA)
RNA: GGGAGUUCUACAGUCCGACGAUCGCUUCGAUAUCCGCAUGCUACUUUGUCAGCAUAGGCAGGAGUCCUUUAGGAUUUCUGCCUAUCAGUAAAAGAACAUACUAACCCAAGUUCUACCUUCAGUGGAUUAAAGUUUCAUUAAGUGAAAAUGGAAAGAAAGUAGAAUUACUUGGUAAGAGGCCAAAUGAGGAUACAGAGGCUGAAGAAGAUUGAAAGGAGCUAGUGUAAACAAACAAACAAACAAACAAACAAAAAACCAAACCCCAAAACAAAAACAAAAACAAAACAAAAUUGGAGAAAGCAGCUCUUGCGGUCGCACUAGUGUGGAAUUCUCGGGUGUCAAGG
B3: ENSMUSG00000090935.14|Synj2bp|150:154 (ssRNA)
RNA: GGGAGUUCUACAGUCCGACGAUCGCUUCGAUAUCCGCAUGCUAGAGAGCAGUCAGAUAUGAACGGACGGGUGGAUUAUUUAGUCACGGAGGAAGAGAUCAACCUGACGAGAGGACCUUCGGGUAAAUGGCCAAGAUCUGAAGAACCUGCUGCACCAAGAUGCUGUAGACCUCUUCCGUAAUGCGGGAUGUGCACACACCCUGAGAGUACAGCACAGGUUACCAGUGCAGAAUGGACCUAUAGUACAUCGAGGUGAAGGAGAGCCAAGUGGAGUUCCUGUAGCUAUGGUGCUGCUACCAGUGUUCUCUUGCGGUCGCACUAGUGUGGAAUUCUCGGGUGUCAAGG
B4: ENSMUSG00000090935.23|Synj2bp (ssRNA)
RNA: GGGAGUUCUACAGUCCGACGAUCGCUUCGAUAUCCGCAUGCUAUCAACCUGACGAGAGGACCUUCGGGUAAAUGGCCAAGAUCUGAAGAACCUGCUGCACCAAGAUGCUGUAGACCUCUUCCGUAAUGCGGGAUGUGCUGUGUCCCUGAGAGUACAGCACAGGUUACCAGUGCAGAAUGGACCUAUAGUACAUCGAGGUGAAGGAGAGCCAAGUGGAGUUCCUGUAGCUAUGGUGCUGCUACCAGUGUUUGCCCUCACCAUGGUAGCAGUUUGGGCCUUCGUGAGAUACCGAAAGCAGCUUUGCUCUUGCGGUCGCACUAGUGUGGAAUUCUCGGGUGUCAAGG
B5: ENSMUSG00000031028.306|Tub|133:137 (ssRNA)
RNA: GGGAGUUCUACAGUCCGACGAUCGCUUCGAUAUCCGCAUGCUAAUUGCCAUCAGAGAACCCUCAGCGAGGUAGCCUUUGUUUACAGUCUAGUUUCUAGAGGGCAGUAGGACUUCCAUGCUGGGGCUGGCCUAUCUCCUGAUGAAAGAUUACAGUGCCAUCUCCUUCCCAUAGUUCACACACUGCCCUCCCUCCCUGACUUUAUAGGGAGAAAUCUCCUGACAUUAGAGGUGAUAGAAACCAGAGCUUUAGUCUAGUCAGGCUGUUUCUCUGGGUUGACAAGUUUAAGGUUGAACAGGCUGAUUCUCUUGCGGUCGCACUAGUGUGGAAUUCUCGGGUGUCAAGG
B6: ENSMUSG00000004113.120|Cacna1b (ssRNA)
RNA: GGGAGUUCUACAGUCCGACGAUCGCUUCGAUAUCCGCAUGCUAGGGACUUUCUGAGCCUCGUGGAGAGUGUGGUUUGUCCAAAUGUGUGGCAUGGGAGAUAGGGUACCCCUGAAAGCAAGGAAAGGAGCCCAGCUGUGGCCUGGUAGCACCUGCCGGCACCAGUGAUCUCACGUCUCUUGUGGUCUUGGAGUCAAAUAGCACAUGUAUGUAGAGAUGCGCUCAAGGGCCUGCCUUUCACCUACACUGUCACCAUAACAGGGACCAAAUCUGGAGGAUGUCCUUGCUGUUGAUUCUGGUUUUCACUCUUGCGGUCGCACUAGUGUGGAAUUCUCGGGUGUCAAGG
B7: ENSMUSG00000061578.1213|Ksr2|85:89 (ssRNA)
RNA: GGGAGUUCUACAGUCCGACGAUCGCUUCGAUAUCCGCAUGCUAUCUCACACCCCUGUCCCCGUCCCCUCCACCCCCCGGCAGCAUGCUUCACUCUAUGAAUGAGCCGCUGGGAUAUUGACAUGGAGAACACAUGAUGGAAAAAGCCUCCACACCCAACAUAACUCUCCAGAGAGAUAUUGAAAGUGAUGGGCAGAGAGUCUGACAAUGACCCAGGGGUCAUUGUGAGUCCUAGGCUGAAUCUGUAAUGGGGUCCAAAGUGCAGGAGAGACUGCAUUCACCUUGUUGGUGGGGUGGGGCUUCUUCUCUUGCGGUCGCACUAGUGUGGAAUUCUCGGGUGUCAAGG
B8: ENSMUSG00000061578.1432|Ksr2 (ssRNA)
RNA: GGGAGUUCUACAGUCCGACGAUCGCUUCGAUAUCCGCAUGCUAGUCUCUCUCACUCAUUGCCAACAUGUUGCUGGGAAAGAAUAUUUGAUUUAGAUGCCAAUCAGGAAGGCAAGUAGGAUGGAUGGAUGAGUGAGUGGAUAGGUAGGUAUAUAAAUGGAUGGAUGGGUGAUGGAUGGGUAAAUGAAUGGAUAGGUAUGUGAAUGAAUGGAUGAUGGAUGAAUGGAUGGGUAGGUGGGUAGAUAGGUAUAUGAAUGAAUGGAUGAAUGGAUGGGUGAAUGGAUGGAUAGGUAUGUGAAUAAAUGCUCUUGCGGUCGCACUAGUGUGGAAUUCUCGGGUGUCAAGG
B9: ENSMUSG00000061578.1433|Ksr2 (ssRNA)
RNA: GGGAGUUCUACAGUCCGACGAUCGCUUCGAUAUCCGCAUGCUACUCACUCAUUGCCAACAUGUUGCUGGGAAAGAAUAUUUGAUUUAGAUGCCAAUCAGGAAGGCAAGUAGGAUGGAUGGAUGAGUGAGUGGAUAGGUAGGUAUAUAAAUGGAUGGAUGGGUGAUGGAUGGGUAAAUGAAUGGAUAGGUAUGUGAAUGAAUGGAUGAUGGAUGAAUGGAUGGGUAGGUGGGUAGAUAGGUAUAUGAAUGAAUGGAUGAAUGGAUGGGUGAAUGGAUGGAUAGGUAUGUGAAUAAAUGGAUGGACUCUUGCGGUCGCACUAGUGUGGAAUUCUCGGGUGUCAAGG
B10: ENSMUSG00000061578.1433|Ksr2|145:149;240:244 (ssRNA)
RNA: B9 RNA with G188C, U189A, A190U, U191A, G192C, G283C, U284A, A285U, U286A, G287C
B11: ENSMUSG00000061578.1432|Ksr2|151:155;246:250 (ssRNA)
RNA: B8 RNA with G194C, U195A, A196U, U197A, G198C, G289C, U290A, A291U, U292A, G293C
B12: ENSMUSG00000061578.1434|Ksr2|139:143;234:238 (ssRNA)
RNA: GGGAGUUCUACAGUCCGACGAUCGCUUCGAUAUCCGCAUGCUACAUUGCCAACAUGUUGCUGGGAAAGAAUAUUUGAUUUAGAUGCCAAUCAGGAAGGCAAGUAGGAUGGAUGGAUGAGUGAGUGGAUAGGUAGGUAUAUAAAUGGAUGGAUGGGUGAUGGAUGGGUAAAUGAAUGGAUAGCAUACUGAAUGAAUGGAUGAUGGAUGAAUGGAUGGGUAGGUGGGUAGAUAGGUAUAUGAAUGAAUGGAUGAAUGGAUGGGUGAAUGGAUGGAUAGCAUACUGAAUAAAUGGAUGGAUGGAUGCUCUUGCGGUCGCACUAGUGUGGAAUUCUCGGGUGUCAAGG
B13: ENSMUSG00000061578.1430|Ksr2 (ssRNA)
RNA: GGGAGUUCUACAGUCCGACGAUCGCUUCGAUAUCCGCAUGCUAGUCUUGCUCUCUGUCUCUCUCACUCAUUGCCAACAUGUUGCUGGGAAAGAAUAUUUGAUUUAGAUGCCAAUCAGGAAGGCAAGUAGGAUGGAUGGAUGAGUGAGUGGAUAGGUAGGUAUAUAAAUGGAUGGAUGGGUGAUGGAUGGGUAAAUGAAUGGAUAGGUAUGUGAAUGAAUGGAUGAUGGAUGAAUGGAUGGGUAGGUGGGUAGAUAGGUAUAUGAAUGAAUGGAUGAAUGGAUGGGUGAAUGGAUGGAUAGGUACUCUUGCGGUCGCACUAGUGUGGAAUUCUCGGGUGUCAAGG
B14: ENSMUSG00000061578.1430|Ksr2|163:167 (ssRNA)
RNA: B13 RNA with G206C, U207A, A208U, U209A, G210C
B15: ENSMUSG00000061578.1431|Ksr2|157:161;252:256 (ssRNA)
RNA: GGGAGUUCUACAGUCCGACGAUCGCUUCGAUAUCCGCAUGCUACUCUCUGUCUCUCUCACUCAUUGCCAACAUGUUGCUGGGAAAGAAUAUUUGAUUUAGAUGCCAAUCAGGAAGGCAAGUAGGAUGGAUGGAUGAGUGAGUGGAUAGGUAGGUAUAUAAAUGGAUGGAUGGGUGAUGGAUGGGUAAAUGAAUGGAUAGCAUACUGAAUGAAUGGAUGAUGGAUGAAUGGAUGGGUAGGUGGGUAGAUAGGUAUAUGAAUGAAUGGAUGAAUGGAUGGGUGAAUGGAUGGAUAGCAUACUGAACUCUUGCGGUCGCACUAGUGUGGAAUUCUCGGGUGUCAAGG
B16: ENSMUSG00000061578.1429|Ksr2 (ssRNA)
RNA: GGGAGUUCUACAGUCCGACGAUCGCUUCGAUAUCCGCAUGCUAAGAUCUGUCUUGCUCUCUGUCUCUCUCACUCAUUGCCAACAUGUUGCUGGGAAAGAAUAUUUGAUUUAGAUGCCAAUCAGGAAGGCAAGUAGGAUGGAUGGAUGAGUGAGUGGAUAGGUAGGUAUAUAAAUGGAUGGAUGGGUGAUGGAUGGGUAAAUGAAUGGAUAGGUAUGUGAAUGAAUGGAUGAUGGAUGAAUGGAUGGGUAGGUGGGUAGAUAGGUAUAUGAAUGAAUGGAUGAAUGGAUGGGUGAAUGGAUGGACUCUUGCGGUCGCACUAGUGUGGAAUUCUCGGGUGUCAAGG

These binders were tested against TDP-43 (Homo sapiens, UniProt Q13148 1-414) (assay: RNA Bind-n-Seq with designed 260-mer pool; 25 mM Tris-HCl, 150 mM KCl, 3 mM MgCl2, BSA (printed 500 mg/mL), 20 units/mL SUPERase IN; pH not stated; 500 nM RNA pool, 1 h, 4 C; TDP-43 5, 50, 500 nM; high values mean tight binding). Settings: protein: recombinant; tags: SBP (GST cleaved off with PreScission; pGEX-GST-SBP).
TDP-43, sequence (Q13148 whole entry): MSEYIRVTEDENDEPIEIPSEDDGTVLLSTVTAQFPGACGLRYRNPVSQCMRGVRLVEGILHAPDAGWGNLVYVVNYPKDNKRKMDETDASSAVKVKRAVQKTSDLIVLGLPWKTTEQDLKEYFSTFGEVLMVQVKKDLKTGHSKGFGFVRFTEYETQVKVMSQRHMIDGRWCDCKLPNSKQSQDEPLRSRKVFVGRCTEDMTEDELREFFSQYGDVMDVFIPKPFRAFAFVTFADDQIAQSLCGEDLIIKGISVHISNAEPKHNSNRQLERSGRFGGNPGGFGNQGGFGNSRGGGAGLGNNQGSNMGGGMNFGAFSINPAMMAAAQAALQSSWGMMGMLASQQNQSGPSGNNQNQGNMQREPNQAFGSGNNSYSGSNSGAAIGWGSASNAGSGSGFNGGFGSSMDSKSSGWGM
How it was run: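 The incubation lasted 1 h at 4 °C and used 500 nM of an in vitro-transcribed 260-nt 3′ UTR oligo pool with recombinant SBP-tagged TDP-43 at 5, 50 or 500 nM immobilized on streptavidin beads. It took place in 25 mM Tris-HCl, 150 mM KCl, 3 mM MgCl2, BSA and SUPERase IN. Bound RNA was washed, eluted with biotin, converted to cDNA, PCR-amplified and sequenced to give R, each oligo's normalized abundance in the bound sample divided by that in input. Two independent protein batches provided the duplicates.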

| Binder | binding signal |
| --- | --- |
| B1 | 5.79 R (bound/input frequency ratio) |
| B2 | 0.449 R (bound/input frequency ratio) |
| B3 | 2.14 R (bound/input frequency ratio) |
| B4 | 1.15 R (bound/input frequency ratio) |
| B5 | 0.368 R (bound/input frequency ratio) |
| B6 | 1.21 R (bound/input frequency ratio) |
| B7 | 0.376 R (bound/input frequency ratio) |
| B8 | 6.18 R (bound/input frequency ratio) |
| B9 | 6.35 R (bound/input frequency ratio) |
| B10 | 7.14 R (bound/input frequency ratio) |
| B11 | 5.51 R (bound/input frequency ratio) |
| B12 | 3.79 R (bound/input frequency ratio) |
| B13 | 6.58 R (bound/input frequency ratio) |
| B14 | 5.26 R (bound/input frequency ratio) |
| B15 | 7.04 R (bound/input frequency ratio) |
| B16 | 4.48 R (bound/input frequency ratio) |
